Measured values from the antibiotic and cytotoxicity screens of Wong et al. (2023).
Screen size: about 39,000 compounds; about 3,300 (8.5%) were called active. What follows is part of a selection rich in actives, with near analogues and random picks from the rest.

What follows are molecules tested on HepG2 (assay: cytotoxicity call (relative viability < 0.9)). Settings: 10 µM.
`CO[C@H]1CN(C)C(=O)c2cc(NC(C)=O)ccc2OC[C@H](C)N(S(=O)(=O)c2cn(C)cn2)C[C@H]1C` was tested, and the cytotoxicity call was “inactive”.
With `C=CCOC(=O)[C@@H]1[C@H]2C(=O)O[C@H](c3ccccc3)[C@H](c3ccccc3)N2[C@H](c2ccc(OCCOC(=O)[C@H]3C[C@H]4C(=O)N5CCC[C@H]5C(=O)N4[C@H]3c3cccc(OCCO)c3)cc2)[C@@]12C(=O)Nc1ccc(I)cc12` the cytotoxicity call was “inactive”.
For `Cc1noc(C)c1NC(=O)N(C)C[C@H]1Oc2ccc(NC(=O)Cn3cnnn3)cc2CC(=O)N([C@H](C)CO)C[C@@H]1C`, the cytotoxicity call was “inactive”.
With `C[C@H](CO)N1C[C@H](C)[C@@H](CN(C)Cc2ccc(C(=O)Nc3ccccc3N)cc2)Oc2c(NC(=O)Nc3ccc(C(F)(F)F)cc3)cccc2C1=O` the cytotoxicity call was “inactive”.
With `Cc1noc(C)c1NC(=O)Nc1ccc2c(c1)CC(=O)N([C@H](C)CO)C[C@@H](C)[C@H](CN(C)Cc1ccc(C(F)(F)F)cc1)O2` the cytotoxicity call was “inactive”.
For `CC1(C)CCC(CN2CCN(c3ccc(C(=O)NS(=O)(=O)c4ccc(NCC5CCOCC5)c([N+](=O)[O-])c4)c(Oc4cnc5[nH]ccc5c4)c3)CC2)=C(c2ccc(Cl)cc2)C1`, the cytotoxicity call was “inactive”.
`COc1ccc(NC(=O)N(C)C[C@H]2OCCCC[C@H](C)Oc3ccc(NS(=O)(=O)c4ccc(OC)cc4)cc3C(=O)N([C@@H](C)CO)C[C@H]2C)cc1` was tested, and the cytotoxicity call was “inactive”.
For `C[C@@H]1CCCCO[C@H](CN(C)CC2CC2)[C@H](C)CN([C@@H](C)CO)C(=O)c2cc(NC(=O)Nc3ccccc3)ccc2O1`, the cytotoxicity call was “inactive”.
In the case of `CNc1cc(=O)n(C)c(=O)n1C`, the cytotoxicity call is reported as “inactive”.
In the case of `C[C@@H]1CN([C@H](C)CO)C(=O)c2cc(NC(=O)Nc3ccc4c(c3)OCO4)ccc2O[C@@H](C)CCCCO[C@H]1CN(C)S(=O)(=O)c1ccc(Cl)cc1`, the cytotoxicity call is reported as “active”.
For `C[C@H]1CN([C@@H](C)CO)C(=O)c2cc(NC(=O)Nc3ccc(F)cc3)ccc2O[C@H]1CN(C)Cc1ccc(Cl)c(Cl)c1`, the cytotoxicity call was “inactive”.
For `C[C@H](CO)N1C[C@H](C)[C@@H](CN(C)S(=O)(=O)c2cn(C)cn2)OCCCC[C@H](C)Oc2ccc(NC(=O)CCCN(C)C)cc2C1=O`, the cytotoxicity call was “inactive”.
`COc1ccc(S(=O)(=O)N(C)C[C@H]2Oc3ccc(NC(=O)Cn4cnnn4)cc3C(=O)N([C@@H](C)CO)C[C@H]2C)cc1` was tested, and the cytotoxicity call was “inactive”.
In the case of `C[C@@H]1CN([C@@H](C)CO)C(=O)c2cc(NC(=O)Nc3cccc4ccccc34)ccc2O[C@H]1CN(C)C(=O)NC1CCCCC1`, the cytotoxicity call is reported as “inactive”.
With `C[C@H](CO)N1C[C@H](C)[C@H](CN(C)Cc2ccc(Cl)c(Cl)c2)OCCCC[C@H](C)Oc2ccc(NC(=O)Nc3ccc(F)cc3)cc2C1=O` the cytotoxicity call was “active”.
In the case of `C[C@H](CO)N1C[C@H](C)[C@@H](CN(C)Cc2ccc(Cl)c(Cl)c2)Oc2ccc(NC(=O)Nc3ccccc3)cc2CC1=O`, the cytotoxicity call is reported as “inactive”.
For `C[C@H](CO)N1C[C@H](C)[C@@H](CN(C)S(=O)(=O)c2ccccc2)OCCCC[C@H](C)Oc2ccc(NS(=O)(=O)c3ccc(Cl)cc3)cc2C1=O`, the cytotoxicity call was “inactive”.
With `Cc1noc(C)c1NC(=O)Nc1ccc2c(c1)C(=O)N([C@@H](C)CO)C[C@H](C)[C@H](CN(C)CC1CCCCC1)OCCCC[C@@H](C)O2` the cytotoxicity call was “inactive”.
`Cc1noc(C)c1S(=O)(=O)Nc1ccc2c(c1)C(=O)N([C@H](C)CO)C[C@@H](C)[C@H](CN(C)C)OCCCC[C@@H](C)O2` was tested, and the cytotoxicity call was “inactive”.
For `Cc1noc(C)c1NC(=O)N(C)C[C@@H]1OCCCC[C@@H](C)Oc2ccc(NC(=O)NC3CCCCC3)cc2C(=O)N([C@H](C)CO)C[C@H]1C`, the cytotoxicity call was “inactive”.
In the case of `COc1cccc(S(=O)(=O)N(C)C[C@@H]2Oc3cc(C#CCC(C)C)ccc3S(=O)(=O)N([C@@H](C)CO)C[C@@H]2C)c1`, the cytotoxicity call is reported as “inactive”.
In the case of `C[C@H]1CN([C@@H](C)CO)C(=O)c2cccc(NC(=O)C3CC3)c2O[C@H]1CN(C)S(=O)(=O)c1ccccc1`, the cytotoxicity call is reported as “inactive”.
In the case of `O=c1cc[nH]c(C(F)(F)F)n1`, the cytotoxicity call is reported as “inactive”.
With `CCC=CCC1=C(C)CCC1=O` the cytotoxicity call was “inactive”.
In the case of `O=C(N[C@@H]1CC[C@H](CCNS(=O)(=O)c2ccc(F)cc2)O[C@@H]1CO)C1CC1`, the cytotoxicity call is reported as “inactive”.
With `CCN1C(C)(C)CC(Oc2ccc(C(=O)Nc3ccc(NC(=O)Nc4cc(C(C)(C)C)on4)cc3)nc2)CC1(C)C` the cytotoxicity call was “active”.
With `COc1ccc(NC(=O)N(C)C[C@@H]2Oc3ccc(NS(=O)(=O)c4c(C)noc4C)cc3C(=O)N([C@@H](C)CO)C[C@H]2C)cc1` the cytotoxicity call was “inactive”.
In the case of `COc1ccc2cc1Oc1ccc(cc1)CC1c3c(cc4c(c3Oc3cc5c(cc3OC)CCN(C)C5C2)OCO4)CCN1C` (stereo not drawn), the cytotoxicity call is reported as “active”.
For `CCCC(=O)N(CCc1c[nH]c2ccccc12)[C@@H]1CC(C(=O)NCCO)=C[C@H](Oc2c(I)cc(CO)cc2OC)[C@H]1O`, the cytotoxicity call was “inactive”.
In the case of `COc1cccc(S(=O)(=O)N(C)C[C@H]2Oc3ncc(-c4cccc(C(=O)N(C)C)c4)cc3C(=O)N([C@H](C)CO)C[C@@H]2C)c1`, the cytotoxicity call is reported as “inactive”.
For `CC(=O)Oc1ccc(O)cc1`, the cytotoxicity call was “active”.
`COc1cccc(S(=O)(=O)N2C[C@H](O)COC[C@H]3O[C@@H](CC(=O)N4CCN(c5ccccc5)CC4)CC[C@@H]32)c1` was tested, and the cytotoxicity call was “inactive”.
For `C[C@@H]1CN([C@@H](C)CO)S(=O)(=O)c2ccc(C#C[C@@H](C)O)cc2O[C@H]1CN(C)C(=O)c1ccccc1`, the cytotoxicity call was “inactive”.
With `CCS(=O)(=O)Nc1ccc2c(c1)C(=O)N(C)[C@H]1CC[C@@H](CC(=O)NCCOC)O[C@H]1CO2` the cytotoxicity call was “inactive”.
With `O=C(C1=C[C@@H](c2csc3ccccc23)C[C@@H](OCc2ccc(CO)cc2)O1)N1CCN(Cc2ccccc2)CC1` the cytotoxicity call was “inactive”.
In the case of `CC1(C)CCC(c2ccc(Cl)cc2)=C(CN2CCN(c3ccc(C(=O)NS(=O)(=O)c4ccc(N[C@H](CCN5CCOCC5)CSc5ccccc5)c(S(=O)(=O)C(F)(F)F)c4)cc3)CC2)C1`, the cytotoxicity call is reported as “active”.
With `COc1ccc2c3c(n(c2c1)C)[C@@H](CO)N(C[C@]13CCN(CC1)C(=O)Nc1cccc(c1)F)C(=O)CN1CCOCC1` the cytotoxicity call was “inactive”.
`C[C@H]1CCCCO[C@@H](CN(C)C(=O)Nc2ccc3c(c2)OCO3)[C@@H](C)CN([C@@H](C)CO)C(=O)c2cc(NC(=O)Nc3ccccc3)ccc2O1` was tested, and the cytotoxicity call was “inactive”.
`COC(=O)[C@H](Cc1ccccc1)N1CC2=C[C@@H]([C@@H](O)CCn3cc(C(=O)NO)nn3)n3c(=O)n(C)c(=O)n3[C@@H]2[C@@H](C2CC2)O1` was tested, and the cytotoxicity call was “inactive”.
With `C[C@@H]1CN([C@@H](C)CO)C(=O)c2cc(C#Cc3cccc(F)c3)cnc2O[C@H]1CN(C)Cc1ccccn1` the cytotoxicity call was “inactive”.
In the case of `C[C@H]1CN([C@@H](C)CO)C(=O)c2cc(NS(=O)(=O)c3cn(C)cn3)ccc2O[C@@H]1CN(C)S(=O)(=O)c1ccccc1`, the cytotoxicity call is reported as “inactive”.
`CN1CCN(C(=O)C[C@H]2CC[C@@H]3[C@H](COc4ccc(NC(=O)c5ccc(F)c(F)c5)cc4C(=O)N3C)O2)CC1` was tested, and the cytotoxicity call was “inactive”.
In the case of `COC(=O)c1ccc(Cn2cc(C(=O)NO)nn2)o1`, the cytotoxicity call is reported as “inactive”.
`C[C@@H]1CN([C@@H](C)CO)C(=O)c2cc(NS(=O)(=O)c3cccs3)ccc2O[C@@H](C)CCCCO[C@@H]1CN(C)Cc1ccc(C(F)(F)F)cc1` was tested, and the cytotoxicity call was “inactive”.
In the case of `CCOC(=O)N(C)C[C@@H]1OCc2cn(nn2)CCCC(=O)N([C@H](C)CO)C[C@@H]1C`, the cytotoxicity call is reported as “inactive”.
For `O=C(C[C@@H]1C[C@H]2c3cc(NC(=O)C4CCOCC4)ccc3O[C@H]2[C@@H](CO)O1)NCc1ccc2c(c1)OCO2`, the cytotoxicity call was “inactive”.
With `C[C@H](CO)N1C[C@H](C)[C@@H](CN(C)CC2CC2)Oc2ccc(NC(=O)CCN3CCOCC3)cc2CC1=O` the cytotoxicity call was “inactive”.
For `C[C@@H]1CN([C@H](C)CO)C(=O)c2cc(C#CCN(C)C)cnc2O[C@@H]1CN(C)C(=O)Nc1cccc(F)c1`, the cytotoxicity call was “inactive”.
With `CCN1CCN(CC(=O)Nc2ccc(-c3cccc4c(=O)cc(N5CCOCC5)oc34)c3sc4ccccc4c23)CC1` the cytotoxicity call was “active”.
`C[C@@H]1CN([C@H](C)CO)C(=O)c2cc(NC(=O)Cc3ccccc3)ccc2O[C@@H]1CN(C)Cc1ccc(-c2ccccc2)cc1` was tested, and the cytotoxicity call was “inactive”.
For `Cc1ccc(S(=O)(=O)N(C)C[C@H]2OCCCC[C@@H](C)Oc3ccc(NS(=O)(=O)c4ccc(Cl)cc4)cc3C(=O)N([C@H](C)CO)C[C@H]2C)cc1`, the cytotoxicity call was “inactive”.
With `Cc1ccc(S(=O)(=O)Nc2ccc3c(c2)CC(=O)N([C@H](C)CO)C[C@H](C)[C@@H](CN(C)S(=O)(=O)c2c(C)noc2C)O3)cc1` the cytotoxicity call was “inactive”.
With `C[C@@H]1CN([C@@H](C)CO)C(=O)c2cc(NC(=O)Cc3ccccc3)ccc2O[C@@H](C)CCCCO[C@H]1CN(C)Cc1ccc(C(F)(F)F)cc1` the cytotoxicity call was “inactive”.
With `C[C@@H]1CN([C@@H](C)CO)C(=O)c2cccc(NS(=O)(=O)c3ccccc3)c2O[C@H]1CN(C)S(=O)(=O)c1cccs1` the cytotoxicity call was “inactive”.
With `NC(=O)[C@H]1[C@@H]2C(=O)O[C@@H](c3ccccc3)[C@@H](c3ccccc3)N2[C@@H](c2ccccc2OCCO)[C@]12C(=O)Nc1ccc(C#CC3=CCCCC3)cc12` the cytotoxicity call was “active”.
`C[C@@H]1CN([C@H](C)CO)C(=O)c2cc(-c3cncnc3)cnc2O[C@@H]1CN(C)C(=O)CN1CCOCC1` was tested, and the cytotoxicity call was “inactive”.
`CCCCC(=O)C1CCC(c2ccc(Cl)cc2)CC1` (stereo not drawn) was tested, and the cytotoxicity call was “inactive”.
In the case of `Cc1noc(C)c1NC(=O)N(C)C[C@H]1Oc2ccc(NC(=O)c3ccncc3)cc2C(=O)N([C@H](C)CO)C[C@H]1C`, the cytotoxicity call is reported as “inactive”.
With `C[C@H](CO)N1C[C@H](C)[C@@H](CN(C)Cc2ccc(C(F)(F)F)cc2)Oc2ccc(NC(=O)Nc3cccc4ccccc34)cc2C1=O` the cytotoxicity call was “inactive”.
`C=CCC[C@@H](Cc1ccc(F)cc1)C(=O)OC[C@@H](NC(=O)[C@H](CC=C)CC(=O)N(CCO)Cc1ccccc1)c1ccccc1` was tested, and the cytotoxicity call was “inactive”.
`CO[C@H]1CN(C)C(=O)c2cc(NS(=O)(=O)c3ccccc3)ccc2OC[C@H](C)N(C(=O)NC(C)C)C[C@@H]1C` was tested, and the cytotoxicity call was “inactive”.
For `CC(C)NC(=O)N(C)C[C@@H]1Oc2c(NC(=O)C3CCCCC3)cccc2C(=O)N([C@H](C)CO)C[C@@H]1C`, the cytotoxicity call was “inactive”.
In the case of `C[C@@H]1CN([C@@H](C)CO)S(=O)(=O)c2ccc(C#C[C@@H](C)O)cc2O[C@@H]1CN(C)C(=O)Nc1ccccc1`, the cytotoxicity call is reported as “inactive”.
In the case of `C[C@H]1CN([C@@H](C)CO)C(=O)c2cccc(NC(=O)C3CCCCC3)c2O[C@@H]1CN(C)Cc1ccc(Cl)c(Cl)c1`, the cytotoxicity call is reported as “active”.
For `NC(C(=O)O)C(O)c1ccc(O)c(O)c1` (stereo not drawn), the cytotoxicity call was “active”.
For `CCn1nnnc1NCc1cccn1C`, the cytotoxicity call was “inactive”.
`C[C@@H]1CN([C@H](C)CO)C(=O)c2cccc(NC(=O)C3CCOCC3)c2O[C@@H]1CN(C)Cc1ccc(C(=O)O)cc1` was tested, and the cytotoxicity call was “inactive”.
With `COc1ccc(-c2cc(=O)c3c(OC)c(OC)c(OC)cc3o2)cc1OC` the cytotoxicity call was “inactive”.
With `C[C@@H]1CN([C@H](C)CO)C(=O)Cc2cc(NS(=O)(=O)c3ccc(Cl)cc3)ccc2O[C@@H]1CN(C)Cc1ccc(-c2ccccc2)cc1` the cytotoxicity call was “active”.
For `C[C@@H]1CN([C@@H](C)CO)C(=O)c2cc(NC(=O)Nc3ccccc3)ccc2O[C@@H](C)C/C=C/CO[C@H]1CN(C)S(=O)(=O)c1ccc(F)cc1`, the cytotoxicity call was “active”.
`C[C@@H]1CN([C@H](C)CO)C(=O)c2cc(NC(=O)Nc3ccccc3)ccc2O[C@@H](C)CCCCO[C@H]1CN(C)S(=O)(=O)c1ccc(Cl)cc1` was tested, and the cytotoxicity call was “active”.
`COc1ccc(S(=O)(=O)Nc2ccc3c(c2)CC(=O)N([C@@H](C)CO)C[C@@H](C)[C@@H](CN(C)Cc2ccc(Cl)c(Cl)c2)O3)cc1` was tested, and the cytotoxicity call was “active”.
In the case of `CC(C)NC(=O)Nc1ccc2c(c1)C(=O)N([C@@H](C)CO)C[C@H](C)[C@@H](CN(C)S(=O)(=O)c1cccs1)O2`, the cytotoxicity call is reported as “inactive”.
